Bioassay records deposited in PubChem by Broad Institute.
The list is not random: actives were taken first. Their share in the collection is about 6.8%.
T cruzi growth-1: T. cruzi proliferation inhibition; inhibition, % at 8.34 µM; actives 5.9% (n = 77,000); T. cruzi beta-gal in NIH3T3, GalScreen luminescence, 90 h;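 active = mean inhibition above about 93%, with at least 55% of replicates each passing it, limit read from the data, passing the limit was not always enough; inconclusive = only one of those two conditions holds; inactive = neither condition holds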
C diff growth: blocks growth of Clostridium difficile; AID 1259249; growth activity, negative = inhibition, % at 16 µg/mL (by protocol); Clostridium difficile clinical isolate growth, OD600, 24 h; stronger effect = lower value; actives 0.25% (n = 86,000);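 active = mean growth activity at or below -80% and every replicate also at or below -80%; inconclusive = mean at or below -80% but some replicate above -80%; inactive = mean growth activity above -80%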;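 also: 0% = DMSO wells and -100% = levofloxacin 16 µg/mL wells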
Pf Dd2 inh: blocks growth of Plasmodium falciparum Dd2 parasites; actives 2.3% (n = 94,000); P. falciparum Dd2 growth, SYBR Green, 72 h; stronger effect = lower value; activity change, % at 10 µM; in the data active = activity change below about -80%; inconclusive = no clear call, values can overlap the other calls
T cruzi growth-2: inhibitors of T. cruzi proliferation; shares compounds with T cruzi growth-1; T. cruzi beta-gal in NIH3T3, GalScreen luminescence, 90 h; inhibition, % at 8.35 µM; actives 72% (n = 5,600); AID 651739;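 active = mean replicate inhibition above about 95% and at least 55% of replicates individually reaching it, limit read from the data; inconclusive = only one of the two criteria is met; inactive = neither criterion is met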
T cruzi growth-3: blocks T. cruzi growth in NIH3T3 host cells. shares compounds with T cruzi growth-1. T. cruzi beta-gal in NIH3T3, GalScreen luminescence, 90 h. inhibition, % at 2.09 µM. actives 21% (n = 5,600);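 active = mean inhibition above about 95%, with at least 55% of replicates also reaching it, limit read from the data; inconclusive = meets just one of the two conditions; inactive = meets neither condition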;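 also: plate controls were neutral control median for no effect and positive control median for full effect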
3T3 cytotox: kills mouse NIH/3T3 fibroblasts | NIH/3T3 viability, CellTiter-Glo ATP luminescence, 90 h | shares compounds with T cruzi growth-1 | actives 14% (n = 5,600) | cytotoxicity (signal decrease), % at 8.35 µM;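 active = mean signal decrease across replicates above about 35% based on untreated-well scatter, with enough replicates individually passing, limit read from the data; inconclusive = no rule stated though some were filed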;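 also: 0% = median of neutral control wells and 100% = median of positive control wells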
NIH3T3 tox 2: kills mouse NIH/3T3 fibroblasts; shares compounds with T cruzi growth-1; NIH/3T3 viability, CellTiter-Glo ATP luminescence, 90 h; inhibition, % at 24.9 µM; actives 56% (n = 5,600);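 active = mean loss of cell viability signal at or above a set limit, and enough replicates individually reaching it; inconclusive = meets only the mean limit or only the replicate share; inactive = meets neither condition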;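 also: 0% = median of neutral control wells and 100% = median of positive control wells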
* marks the source's active call; other numbers are inactive results; ? = inconclusive; . = no result given.

SMILES | T cruzi growth-1 | C diff growth | Pf Dd2 inh | T cruzi growth-2 | T cruzi growth-3 | 3T3 cytotox | NIH3T3 tox 2
Cc1noc(C)c1NC(=O)N(C)C[C@@H]1OCCCC[C@H](C)Oc2ccc(N(C)C)cc2C(=O)N([C@H](C)CO)C[C@H]1C | 15 | 1 | -3 | . | . | . | .
O=C(Nc1ccccc1F)N1CCCCN2[C@H](C1)[C@@H](c1ccc(/C=C/c3ccccc3)cc1)[C@@H]2CO | 84 | 38 | 3 | . | . | . | .
OC[C@@H]1[C@@H](c2ccccc2)C2(CN(Cc3nccs3)C2)N1Cc1cccnc1 | . | 2 | -10 | . | . | . | .
Cc1ccc(S(=O)(=O)N(C)C[C@H]2Oc3c(cccc3N(C)C)C(=O)N([C@@H](C)CO)C[C@H]2C)cc1 | 102* | 3 | -40 | 76 | 20 | 24 | 10
Cc1ccccc1S(=O)(=O)N1CCCCN2[C@H](C1)[C@H](c1ccc(C#CCN(C)C)cc1)[C@@H]2CO | 98* | 4 | -16 | 110* | 47 | 22 | 83*
Cc1noc(C)c1S(=O)(=O)Nc1ccc2c(c1)C(=O)N([C@H](C)CO)C[C@H](C)[C@H](CN(C)S(=O)(=O)c1ccc(Cl)cc1)OCCCC[C@@H](C)O2 | 31 | -4 | -65 | . | . | . | .
C[C@H](CO)N1C[C@H](C)[C@H](CN(C)C(=O)Nc2ccc(C(F)(F)F)cc2)OCCCC[C@H](C)Oc2ccc(NC(=O)Nc3ccc(F)cc3)cc2C1=O | ? | 6 | 59 | . | . | . | .
C[C@H](CO)N1C[C@H](C)[C@H](CN(C)Cc2ccc(Oc3ccccc3)cc2)Oc2c(NC(=O)c3ccc(-c4nccs4)cc3)cccc2C1=O | 103* | . | -61 | 110* | 109* | 24 | 25*
CNC[C@H]1Oc2ccc(NS(=O)(=O)c3ccc(C)cc3)cc2CC(=O)N([C@@H](C)CO)C[C@H]1C | -1 | 0 | 2 | . | . | . | .
C[C@@H]1CCCCO[C@H](CN(C)C(=O)c2ccccc2)[C@H](C)CN([C@@H](C)CO)C(=O)c2cc(NS(=O)(=O)c3ccc(Cl)cc3)ccc2O1 | 67 | -3 | -13 | . | . | . | .
COc1ccc(S(=O)(=O)N(C)C[C@H]2OCCCC[C@H](C)Oc3ccc(NC(=O)NC4CCCCC4)cc3C(=O)N([C@@H](C)CO)C[C@@H]2C)cc1 | 92 | -4 | -75 | . | . | . | .
C[C@@H]1CN([C@@H](C)CO)C(=O)c2cc(NS(=O)(=O)c3ccc(F)cc3)ccc2O[C@@H](C)CCCCO[C@@H]1CN(C)Cc1ccc2c(c1)OCO2 | 119* | . | -73 | 106* | 45 | 17 | 97*
N#C[C@@H]1[C@H](c2ccc(C#Cc3ccccc3F)cc2)[C@H](CO)N1C(=O)C1CC1 | 100* | 0 | -53 | 102* | 110* | 23 | 44*
C[C@H](CO)N1C[C@H](C)[C@H](CN(C)Cc2ccc3c(c2)OCO3)OCc2cnnn2CCCC1=O | -25 | . | 1 | . | . | . | .
CC(C)CC#Cc1ccc2c(c1)O[C@@H](CN(C)Cc1ccccc1F)[C@H](C)CN([C@@H](C)CO)S2(=O)=O | 56 | . | -68 | . | . | . | .
O=C(Nc1ccc(F)cc1)N1C[C@H]2[C@@H](c3ccccc31)[C@H](CO)N2C(=O)c1ccccc1 | 102* | -5 | -7 | 98* | 64 | -2 | -4
COCC#Cc1ccc2c(c1)O[C@@H](CN(C)S(=O)(=O)c1cccc(F)c1)[C@@H](C)CN([C@@H](C)CO)S2(=O)=O | 56 | 2 | -73 | . | . | . | .
COc1ccccc1NC(=O)N1CCCCN2[C@@H](CO)[C@@H](c3ccc(-c4cccc(C#N)c4)cc3)[C@@H]2C1 | 89 | 25 | -45 | . | . | . | .
COc1ccc2c3c(n(C)c2c1)[C@@H](CO)N(C(=O)C1CCC1)CC31CN(Cc2cccc(F)c2)C1 | . | -11 | 4 | . | . | . | .
O=C(c1ccccn1)N1CC[C@@H]2[C@H](CO)Nc3ccc(C#Cc4ccccc4)cc3[C@@H]21 | 84 | -15 | 2 | . | . | . | .
CC(C)NC(=O)N[C@@H]1CC[C@H](CCNC(=O)C2CCOCC2)O[C@@H]1CO | 5 | . | 24 | . | . | . | .
CCC(=O)Nc1ccc2c(c1)OC[C@H](C)N(C(=O)CC1CC1)C[C@H](C)[C@H](OC)CN(C)C2=O | 21 | -2 | -49 | . | . | . | .
Cc1ccccc1S(=O)(=O)N(C)C[C@@H]1OCc2ccccc2-c2c(n(C)c3ccccc23)C(=O)N([C@@H](C)CO)C[C@H]1C | 62 | . | ? | . | . | . | .
O=C(C[C@H]1C[C@H]2c3cc(NC(=O)NC4CCCC4)ccc3O[C@H]2[C@H](CO)O1)NCc1ccccn1 | . | 5 | -22 | . | . | . | .
CCC(=O)Nc1ccc2c(c1)OC[C@@H](C)N(C(=O)CC1CC1)C[C@H](C)[C@H](OC)CN(C)C2=O | . | 0 | 10 | . | . | . | .
SMILES | T cruzi growth-1 | C diff growth | Pf Dd2 inh | T cruzi growth-2 | T cruzi growth-3 | 3T3 cytotox | NIH3T3 tox 2
CCC(=O)N1CCCCN2[C@H](C1)[C@@H](c1ccc(C#Cc3ccccc3F)cc1)[C@@H]2CO | 100* | -6 | -9 | 100* | 61 | 50* | 105*
COc1ccc2c3c([nH]c2c1)[C@@H](CO)N(Cc1ccccc1OC)CC31CCN(C(C)=O)CC1 | . | . | 52 | . | . | . | .
C[C@@H]1CN([C@H](C)CO)C(=O)CCCn2cc(nn2)CO[C@@H]1CN(C)C(=O)Nc1ccc(C(C)(C)C)cc1 | 122* | -2 | 1 | 101* | -47 | -2 | 6
O=C(Nc1ccc(F)cc1)N1CCCCN2[C@H](C1)[C@H](c1ccc(C3=CCCCC3)cc1)[C@@H]2CO | 112* | 8 | -24 | 106* | 39 | -1 | 86*
CN1C(=O)c2cc(NC(=O)c3cccc(C(F)(F)F)c3)ccc2OC[C@@H]2O[C@H](CC(=O)NCCN3CCCC3)CC[C@@H]21 | 98* | -8 | 0 | 99* | 82 | -6 | 7
C[C@@H]1CN([C@H](C)CO)C(=O)c2cc(NC(=O)Cc3ccccc3)ccc2O[C@@H](C)CCCCO[C@@H]1CN(C)S(=O)(=O)c1ccc(Cl)cc1 | 108* | -1 | -84* | 109* | 85 | -13 | 22
Cc1ccccc1S(=O)(=O)NCC[C@@H]1CC[C@@H](NC(=O)C2CC2)[C@H](CO)O1 | . | -2 | -2 | . | . | . | .
CCC(=O)N1C[C@@H](C)[C@@H](OC)CN(C)C(=O)c2ccc(NC(=O)c3cnccn3)cc2OC[C@H]1C | 18 | . | 9 | . | . | . | .
CC(C)NC(=O)Nc1ccc2c(c1)C(=O)N([C@@H](C)CO)C[C@H](C)[C@H](CN(C)C(=O)NC1CCCCC1)OCCCC[C@H](C)O2 | 20 | 2 | -55 | . | . | . | .
COc1cccc(S(=O)(=O)N2CCCCN3[C@H](C2)[C@H](c2ccc(C4=CCCCC4)cc2)[C@@H]3CO)c1 | 41 | 53 | 5 | . | . | . | .
